# Results reported in PubChem BioAssay.
# Active and inactive are the calls of the source. Unless noted, no rule for the calls is given here.
# Legend:
# [1] = tested on: Wnt5a (protein binding on small-molecule microarray); experiment: small molecules binding Wnt5a protein – biophysical, small-molecule microarray, 635/667 nm fluorescence, primary screen (AID 1142); settings: 635 nm fluorescence, higher = more signal;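 also: fluorescence read at 667 nm with signal to noise per printed feature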
# [2] = ATP-based viability of Huh7 replicon cells – cell-based, CellTiter-Glo luminescence, basal, 48 h, cytotoxicity control for HCV replication inhibitor project, primary screen (AID 1143); settings: higher = more signal, called active from +8 up or from −8 down;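 also: Huh7 hepatoma cells carrying a hepatitis C replication reporter with no stimulus; test concentration not given here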
# [3] = Pseudomonas biofilm growth suppression – PAO1 strain, BacTiter-Glo luminescence, LB-PBS, primary screen (AID 1144); settings: P. aeruginosa PAO1 biofilm, 12 h, higher = more signal
# [4] = basal CRE-LacZ reporter activity in PC12 – cell-based, unstimulated, primary screen (AID 1145); settings: no forskolin, luminescence, 4.5 h, higher = more signal, called active from +8 up or from −8 down
# [5] = forskolin-driven CRE-LacZ activity in PC12 – cell-based, CRE-LacZ reporter, forskolin-stimulated, primary screen (AID 1146); settings: luminescence, 4.5 h, higher = more signal, called active from +8 up or from −8 down;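 also: PC12 cells with 6xCRE LacZ reporter stimulated by forskolin 10 µM; beta-galactosidase reporter signal reflecting CREB driven transcription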
# [6] = biological target: Streptavidin (Streptomyces avidinii) (UniProt P22629); experiment: compounds binding control protein streptavidin – biophysical, small-molecule microarray, 635/667 nm fluorescence, artefact control for SMM compound annotation, primary screen (AID 1147); settings: higher = more signal;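 also: signal reflects streptavidin binding to arrayed compounds as a control protein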
# [7] = probe aInhba binding on compound microarray – biochemical, small-molecule microarray, 635/667 nm fluorescence, primary screen (AID 1148); settings: higher = more signal;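 also: score merges 667nm spot fluorescence with signal-to-noise for antibody binding to printed compounds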
# Torsin-1A (Homo sapiens) [8] = biological target: Torsin-1A (Homo sapiens) (UniProt O14656); experiment: TOR1A wild-type binding on microarray – cell lysate, small-molecule microarray, lysate, 635/667 nm, primary screen (AID 1149); settings: COS7 hTOR1A-WT lysate, 635 nm fluorescence, higher = more signal
# Torsin-1A (Homo sapiens) [9] = biological target: Torsin-1A (Homo sapiens) (UniProt O14656); experiment: torsin A mutant lysate binding on microarrays – cell lysate, small-molecule microarray, COS7 lysate, 635/667 nm fluorescence, primary screen (AID 1150); settings: COS7 hTOR1A mutant lysate, 635 nm fluorescence, higher = more signal;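 also: score pools 667 nm emission and signal to noise measuring lysate protein binding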
# [10] = tested on: Sonic hedgehog protein (Shh); experiment: Sonic hedgehog microarray binding compounds – biochemical, small-molecule microarray, 635/667 nm fluorescence, primary screen (AID 1151); settings: 635 nm fluorescence, higher = more signal;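 also: Shh protein binding to compounds spotted on small-molecule microarray slides; score combines spot fluorescence intensity with signal-to-noise across triplicate slides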
# [11] = optical density shifts of acrAB sulA E. coli – strain DRC41, OD650, 48 h, E. coli filamentation inducer project, primary screen (AID 1152); settings: higher = more signal, called active from +8 up or from −8 down;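 also: E. coli MC1000 strain DRC41 lacking acrAB efflux pump and sulA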
# [12] = probe aLefty1 binding on compound microarray – biochemical, small-molecule microarray, 635/667 nm fluorescence, primary screen (AID 1153); settings: higher = more signal;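 also: score merges spot fluorescence with signal-to-noise ratio from the scanned slide images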
# [13] = plasmodial surface anion channel blockers, osmotic lysis – cell-based, P. falciparum Indochina, OD700, 1 h, primary screen (AID 1154); settings: P. falciparum Indochina infected RBC osmotic lysis, higher = more signal, called active from +8 up or from −8 down
# [14] = plasmodial surface anion channel blockers, osmotic lysis – cell-based, P. falciparum Indochina, OD700, 2 h, primary screen (AID 1155);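 also: lysis reports solute entry through the parasite surface anion channel PSAC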; settings: P. falciparum Indochina infected erythrocytes, higher = more signal, called active from +8 up or from −8 down
# [15] = changes in parasitized red cell lysis, either direction – P. falciparum Indochina, OD700, 3 h, PSAC antagonist project, primary screen (AID 1156); settings: P. falciparum-infected erythrocytes, osmotic lysis, higher = more signal, called active from +8 up or from −8 down
# [16] = plasmodial surface anion channel blockers, osmotic lysis – cell-based, P. falciparum Indochina, OD700, 18 h, primary screen (AID 1157); settings: P. falciparum Indochina infected erythrocytes, osmotic lysis OD700, 18 h; higher = more signal, called active from +8 up or from −8 down
# [17] = S6 kinase pathway phospho-S6 level changes – cell-based, A549, cytoblot, luminescence, serum-stimulated, primary screen (AID 1158); settings: 5 h, higher = more signal;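 also: serum-stimulated A549 lung adenocarcinoma cells; signal is phosphorylated S6 detected by cytoblot immunostaining with HRP secondary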
# [18] = biological target: NADPH oxidase 2 (Homo sapiens) (UniProt P04839); experiment: compounds shifting NOX2 Amplex Red fluorescence – cell-based, HEK293-NOX2, PMA-stimulated, NOX inhibitor project, primary screen (AID 1159); settings: 45 min, higher = more signal, called active from +8 up or from −8 down; also: test concentration not given here
# [19] = biological target: NADPH oxidase 4 (Homo sapiens) (UniProt Q9NPH5); experiment: compounds shifting NOX4 Amplex Red fluorescence – cell-based, HEK293-NOX4, tetracycline-induced, NOX inhibitor project, primary screen (AID 1160); settings: HEK293-NOX4, Amplex Red H2O2 fluorescence, 45 min; higher = more signal, called active from +8 up or from −8 down
# [20] = biological target: NADPH oxidase 5 (Homo sapiens) (UniProt Q96PH1); experiment: compounds shifting NOX5 Amplex Red fluorescence – cell-based, HEK293-NOX5, NOX inhibitor project, primary screen (AID 1161); settings: HEK293-NOX5, ionomycin, 45 min, higher = more signal
# Sequence of NADPH oxidase 5 (Homo sapiens) (Q96PH1 whole entry, looked up): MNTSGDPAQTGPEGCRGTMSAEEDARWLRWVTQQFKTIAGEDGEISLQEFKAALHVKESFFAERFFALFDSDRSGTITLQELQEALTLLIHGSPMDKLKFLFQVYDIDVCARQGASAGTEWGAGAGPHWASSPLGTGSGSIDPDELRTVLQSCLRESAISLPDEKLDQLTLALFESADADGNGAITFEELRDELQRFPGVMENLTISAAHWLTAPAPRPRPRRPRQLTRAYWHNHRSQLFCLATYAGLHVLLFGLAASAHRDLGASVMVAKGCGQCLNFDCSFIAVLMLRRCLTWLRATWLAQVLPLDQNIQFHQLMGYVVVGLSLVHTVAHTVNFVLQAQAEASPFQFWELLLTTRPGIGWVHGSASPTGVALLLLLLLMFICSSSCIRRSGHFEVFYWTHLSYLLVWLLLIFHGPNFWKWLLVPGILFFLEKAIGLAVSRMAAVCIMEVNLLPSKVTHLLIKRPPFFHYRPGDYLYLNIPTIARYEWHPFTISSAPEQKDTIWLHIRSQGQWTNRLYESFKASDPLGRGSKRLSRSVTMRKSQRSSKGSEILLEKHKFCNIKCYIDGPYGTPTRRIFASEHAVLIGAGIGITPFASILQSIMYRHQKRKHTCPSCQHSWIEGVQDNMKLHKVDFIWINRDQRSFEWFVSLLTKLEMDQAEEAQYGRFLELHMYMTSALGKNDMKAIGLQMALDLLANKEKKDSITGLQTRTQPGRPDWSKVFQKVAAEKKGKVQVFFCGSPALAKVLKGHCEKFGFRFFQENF
# Sequence of Streptavidin (Streptomyces avidinii) (P22629 whole entry, looked up): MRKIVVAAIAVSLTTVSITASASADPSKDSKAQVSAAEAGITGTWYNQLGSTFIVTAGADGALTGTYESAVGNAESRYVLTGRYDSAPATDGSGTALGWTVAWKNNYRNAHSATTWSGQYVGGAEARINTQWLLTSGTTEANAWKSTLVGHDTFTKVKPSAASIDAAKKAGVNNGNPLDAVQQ
# Sequence of NADPH oxidase 2 (Homo sapiens) (P04839 whole entry, looked up): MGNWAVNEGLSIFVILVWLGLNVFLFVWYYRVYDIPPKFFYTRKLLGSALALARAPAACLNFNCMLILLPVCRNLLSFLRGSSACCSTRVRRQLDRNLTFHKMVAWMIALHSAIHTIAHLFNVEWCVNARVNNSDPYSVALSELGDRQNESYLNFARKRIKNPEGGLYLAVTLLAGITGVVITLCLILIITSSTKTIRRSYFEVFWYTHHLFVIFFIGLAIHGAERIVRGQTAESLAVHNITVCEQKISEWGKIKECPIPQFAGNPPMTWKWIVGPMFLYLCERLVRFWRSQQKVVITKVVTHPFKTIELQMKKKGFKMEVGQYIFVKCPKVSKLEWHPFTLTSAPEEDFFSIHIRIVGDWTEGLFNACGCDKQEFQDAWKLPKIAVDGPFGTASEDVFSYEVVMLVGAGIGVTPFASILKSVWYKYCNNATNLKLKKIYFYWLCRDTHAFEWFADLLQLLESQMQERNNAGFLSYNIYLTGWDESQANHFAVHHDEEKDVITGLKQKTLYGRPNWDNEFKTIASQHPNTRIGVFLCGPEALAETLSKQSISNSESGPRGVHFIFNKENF
# Sequence of Torsin-1A (Homo sapiens) (O14656 whole entry, looked up): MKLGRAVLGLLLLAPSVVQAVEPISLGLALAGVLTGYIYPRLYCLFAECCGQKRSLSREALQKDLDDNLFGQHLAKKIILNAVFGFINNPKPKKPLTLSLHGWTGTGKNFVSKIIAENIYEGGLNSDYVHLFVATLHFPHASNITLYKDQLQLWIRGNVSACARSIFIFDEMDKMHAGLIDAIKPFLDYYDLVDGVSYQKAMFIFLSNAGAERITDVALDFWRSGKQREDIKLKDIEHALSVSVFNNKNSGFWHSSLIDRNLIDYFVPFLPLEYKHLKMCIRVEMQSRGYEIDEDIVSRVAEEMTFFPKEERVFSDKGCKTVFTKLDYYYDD
# Sequence of NADPH oxidase 4 (Homo sapiens) (Q9NPH5 whole entry, looked up): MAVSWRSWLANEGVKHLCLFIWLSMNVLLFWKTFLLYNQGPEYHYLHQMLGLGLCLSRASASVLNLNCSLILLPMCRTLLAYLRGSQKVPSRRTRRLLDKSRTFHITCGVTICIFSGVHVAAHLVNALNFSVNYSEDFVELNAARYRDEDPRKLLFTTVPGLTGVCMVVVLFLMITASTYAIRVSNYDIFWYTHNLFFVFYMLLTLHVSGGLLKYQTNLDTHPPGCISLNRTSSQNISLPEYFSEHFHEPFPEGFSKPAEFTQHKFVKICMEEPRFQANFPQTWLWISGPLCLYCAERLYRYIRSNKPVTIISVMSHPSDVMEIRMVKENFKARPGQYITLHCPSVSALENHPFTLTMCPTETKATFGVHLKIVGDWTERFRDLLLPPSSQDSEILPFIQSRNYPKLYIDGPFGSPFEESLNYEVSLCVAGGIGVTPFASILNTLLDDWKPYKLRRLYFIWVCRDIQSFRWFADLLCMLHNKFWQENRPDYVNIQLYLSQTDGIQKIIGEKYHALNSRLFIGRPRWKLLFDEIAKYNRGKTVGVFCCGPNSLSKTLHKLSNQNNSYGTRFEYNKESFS
structure (smiles),measurement,setting,value
COc1ccccc1CN1C(=O)c2ccccc2[C@@]2(Cc3ccccc3N(CC(F)(F)F)C2=O)[C@@H]1c1ccc(CO)cc1,composite z-score,[1],0.0586
same,z-score,[2],0.338 (inactive)
same,z-score,[3],0.126 (inactive)
same,z-score,[4],1.24 (inactive)
same,z-score,[5],-0.173 (inactive)
same,composite z-score,[6],0.276
same,composite z-score,[7],0.173
same,composite z-score,Torsin-1A (Homo sapiens) [8],-0.116
same,composite z-score,Torsin-1A (Homo sapiens) [9],-0.33
same,composite z-score,[10],0.53
same,z-score,[11],0.254 (inactive)
same,composite z-score,[12],0.0623
same,z-score,[13],0.252 (inactive)
same,z-score,[14],0.633 (inactive)
same,z-score,[15],-1.9 (inactive)
same,z-score,[16],0.206 (inactive)
same,z-score,[17],-0.309
same,z-score,[18],-0.802 (inactive)
same,z-score,[19],-0.565 (inactive)
same,z-score,[20],-0.154
C=C(C)C1CCC(C(O)C2C=CC3C(=O)N(C)C(=O)C3N2N2CCCCC2)CC1 (stereo not given),composite z-score,[1],0.467
same,z-score,[2],0.635 (inactive)
same,z-score,[3],-0.0283 (inactive)
same,z-score,[4],0.622 (inactive)
same,z-score,[5],0.924 (inactive)
same,composite z-score,[6],1.61
same,composite z-score,[7],0.143
same,composite z-score,Torsin-1A (Homo sapiens) [8],0.476
same,composite z-score,Torsin-1A (Homo sapiens) [9],1.34
same,composite z-score,[10],0.758
same,z-score,[11],-1.09 (inactive)
same,composite z-score,[12],0.336
same,z-score,[13],1.23 (inactive)
same,z-score,[14],0.737 (inactive)
same,z-score,[15],0.302 (inactive)
same,z-score,[16],1.37 (inactive)
same,z-score,[17],-1.41
same,z-score,[18],-0.128 (inactive)
same,z-score,[19],0.773 (inactive)
same,z-score,[20],0.0159
O=C1C[C@@](C(=O)NCCN2CCOCC2)(c2ccc([N+](=O)[O-])cc2)[C@@H](c2ccc(CO)cc2I)N1C1CCCCC1,composite z-score,[1],0.642
same,z-score,[2],-4.95 (inactive)
same,z-score,[3],-1.36 (inactive)
same,z-score,[4],0.0279 (inactive)
same,z-score,[5],-1.11 (inactive)
same,composite z-score,[6],-0.0491
same,composite z-score,[7],-0.0468
same,composite z-score,Torsin-1A (Homo sapiens) [8],-0.308
same,composite z-score,Torsin-1A (Homo sapiens) [9],0.896
same,composite z-score,[10],1.92
same,z-score,[11],0.82 (inactive)
same,composite z-score,[12],0.0688
same,z-score,[13],15.3 (active)
same,z-score,[14],1.59 (inactive)
same,z-score,[15],2.94 (inactive)
same,z-score,[16],-0.168 (inactive)
same,z-score,[17],0.452
same,z-score,[18],2.1 (inactive)
same,z-score,[19],-1.09 (inactive)
same,z-score,[20],-1.5
C=CCN1C(=O)[C@@]2(O[C@@H](CCn3cc([C@H](O)c4ccccc4)nn3)[C@H]([Si](C)(C)c3ccc(OC)cc3)[C@H]2C)c2cc(N3CCC3=O)ccc21,composite z-score,[1],-0.162
same,z-score,[2],-1.83 (inactive)
same,z-score,[3],-1.01 (inactive)
same,z-score,[4],17 (active)
same,z-score,[5],-1.02 (inactive)
same,composite z-score,[6],-0.101
same,composite z-score,[7],-0.154
same,composite z-score,Torsin-1A (Homo sapiens) [8],0.195
same,composite z-score,Torsin-1A (Homo sapiens) [9],0.183
same,composite z-score,[10],-0.0053
same,z-score,[11],0.359 (inactive)
same,composite z-score,[12],-0.189
same,z-score,[13],14.4 (active)
same,z-score,[14],1.98 (inactive)
same,z-score,[15],0.292 (inactive)
same,z-score,[16],1.01 (inactive)
same,z-score,[17],-0.266
same,z-score,[18],0.631 (inactive)
same,z-score,[19],-0.498 (inactive)
same,z-score,[20],0.0158
COC(=O)[C@@]1(Cc2ccc(F)cc2)[C@H]2c3cc(C(=O)N(C)C)n(CCc4ccc(O)c(OC)c4)c3C[C@H]2CN1C(=O)c1ccccc1,composite z-score,[1],2.23
same,z-score,[2],0.462 (inactive)
same,z-score,[3],-0.0301 (inactive)
same,z-score,[4],0.783 (inactive)
same,z-score,[5],0.15 (inactive)
same,composite z-score,[6],0.637
same,composite z-score,[7],1.62
same,composite z-score,Torsin-1A (Homo sapiens) [8],0.334
same,composite z-score,Torsin-1A (Homo sapiens) [9],0.234
same,composite z-score,[10],-0.804
same,z-score,[11],-1.22 (inactive)
same,composite z-score,[12],1.63
same,z-score,[13],-0.951 (inactive)
same,z-score,[14],0.236 (inactive)
same,z-score,[15],-0.722 (inactive)
same,z-score,[16],0.667 (inactive)
same,z-score,[17],-0.824
same,z-score,[18],-0.0241 (inactive)
same,z-score,[19],-0.627 (inactive)
same,z-score,[20],-0.245
C=C(C)c1cc2c(c(CCCCCC)n1)[Si](C(C)C)(C(C)C)OC2,composite z-score,[1],-0.712
same,z-score,[2],-0.342 (inactive)
same,z-score,[3],0.582 (inactive)
same,z-score,[4],0.367 (inactive)
same,z-score,[5],0.0246 (inactive)
same,composite z-score,[6],-1.01
same,composite z-score,[7],-0.159
same,composite z-score,Torsin-1A (Homo sapiens) [8],-1.74
same,composite z-score,Torsin-1A (Homo sapiens) [9],-1.05
same,composite z-score,[10],-0.351
same,z-score,[11],-0.959 (inactive)
same,composite z-score,[12],-0.245
same,z-score,[13],1.18 (inactive)
same,z-score,[14],0.7 (inactive)
same,z-score,[15],-0.0223 (inactive)
same,z-score,[16],0.778 (inactive)
same,z-score,[17],0.202
same,z-score,[18],-1.98 (inactive)
same,z-score,[19],-0.933 (inactive)
same,z-score,[20],-2.92
COC(=O)CCCCCCC(=O)Nc1ccc(NC(=O)CCCC[P+](c2ccccc2)(c2ccccc2)c2ccccc2)cc1,composite z-score,[1],0.38
same,z-score,[2],-0.238 (inactive)
same,z-score,[3],-0.873 (inactive)
same,z-score,[4],0.575 (inactive)
same,z-score,[5],-1.85 (inactive)
same,composite z-score,[6],0.352
same,composite z-score,[7],-0.0645
same,composite z-score,Torsin-1A (Homo sapiens) [8],0.463
same,composite z-score,Torsin-1A (Homo sapiens) [9],0.28
same,composite z-score,[10],1.89
same,z-score,[11],-12.4 (active)
same,composite z-score,[12],-0.0601
same,z-score,[13],25.6 (active)
same,z-score,[14],9.83 (active)
same,z-score,[15],1.95 (inactive)
same,z-score,[16],1.43 (inactive)
same,z-score,[17],0.274
same,z-score,[18],-0.765 (inactive)
same,z-score,[19],0.429 (inactive)
same,z-score,[20],0.0901
Cc1ccc(S[C@]2(C(=O)O)CC(=O)N(Cc3ccccc3Cl)[C@@H]2c2ccc(CO)cc2I)cc1,composite z-score,[1],-0.3
same,z-score,[2],-2.09 (inactive)
same,z-score,[3],-0.309 (inactive)
same,z-score,[4],1.2 (inactive)
same,z-score,[5],3 (inactive)
same,composite z-score,[6],-0.657
same,composite z-score,[7],-0.649
same,composite z-score,Torsin-1A (Homo sapiens) [8],0.294
same,composite z-score,Torsin-1A (Homo sapiens) [9],0.396
same,composite z-score,[10],0.0254
same,z-score,[11],-0.754 (inactive)
same,composite z-score,[12],-0.814
same,z-score,[13],8.88 (active)
same,z-score,[14],1.4 (inactive)
same,z-score,[15],0.767 (inactive)
same,z-score,[16],0.744 (inactive)
same,z-score,[17],-0.0366
same,z-score,[18],3.66 (inactive)
same,z-score,[19],-2.51 (inactive)
same,z-score,[20],-0.915
COc1cccc(/C=C/C=O)c1,composite z-score,[1],0.279
same,z-score,[2],-0.0204 (inactive)
same,z-score,[3],-0.301 (inactive)
same,z-score,[4],0.0026 (inactive)
same,z-score,[5],0.599 (inactive)
same,composite z-score,[6],-0.283
same,composite z-score,[7],0.156
same,composite z-score,Torsin-1A (Homo sapiens) [8],0.582
same,composite z-score,Torsin-1A (Homo sapiens) [9],0.351
same,composite z-score,[10],0.0757
same,z-score,[11],1.46 (inactive)
same,composite z-score,[12],0.212
same,z-score,[13],0.206 (inactive)
same,z-score,[14],-0.11 (inactive)
same,z-score,[15],-0.648 (inactive)
same,z-score,[16],-0.0641 (inactive)
same,z-score,[17],0.0159
same,z-score,[18],-0.759 (inactive)
same,z-score,[19],-0.228 (inactive)
same,z-score,[20],0.985
